Laboratory results published in PubChem BioAssay AID2061304 (National Center for Advancing Translational Sciences (NCATS), 2025).
Results filed as inconclusive are left out. Active and inactive are the calls of the source. Calls follow the shape of the dose curve; as a rule, active = well fitted inhibition curve with a large enough effect; inconclusive = small, poorly fitted or top-dose-only effect; inactive = flat fitted curve, though single readings scatter. Square brackets hold non-standard residues; d marks the D form. Peptide text beside a SMILES is read from it. * marks the point of attachment. Dolaproine = CO[C@@H]([C@@H]1CCCN1)[C@@H](C)C(=O)O; Dil = CC[C@H](C)[C@H](NC)[C@@H](CC(=O)O)OC; NMe2Val = CC(C)[C@@H](C(=O)*)N(C)C; X1 = C[C@@H](N*)[C@@H](O)c1ccccc1; NMeV = CN[C@H](C(=O)O)C(C)C

Test: Identification of antibody-drug conjugate (ADC) payloads which are substrates of ATP-binding cassette drug efflux transporters: ABCB1-HeLa-KB-8-5-11 cell line
Settings: KB-8-5-11 (P-gp overexpressing HeLa) viability, CellTiter-Glo, 48 h
Description: Antibody-drug conjugates (ADCs) feature an antibody recognizing a specific protein joined to a potent toxic payload. Numerous antibody-drug conjugates have received FDA approval; however, clinical resistance arises. Resistance mechanisms include decreased expression or mutation of the antibody target, impaired payload release, or increased expression of ATP-binding cassette (ABC) efflux transporters associated with multidrug resistance. We therefore sought to characterize the interaction of ABC multidrug transporters with ADC payloads. We performed a high-throughput screen with 27 common ADC payloads using cells lines expressing ABC transporters P-glycoprotein (P-gp, encoded by ABCB1) or ABCG2 (encoded by ABCG2). Confirmatory assays were also performed using cells transfected to express P-gp, ABCG2, or MRP1 (encoded by ABCC1). Several commonly used ADC payloads were substrates of P-gp, including calicheamicin gamma1, monomethyl auristatin E, DM1, and DM4. All the pyrrolobenzodiazepines tested - SJG136, SGD-1882, SG2057, and SG3199 - were substrates of P-gp, ABCG2, and MRP1. […] These findings highlight the risk of transporter-mediated resistance with certain ADC payloads and underscore the importance of selecting payloads that evade ABC transporter recognition in future ADC development.
HEK-293 cells were transfected with empty vector (pcDNA) or vector containing the human ABCB1 (MDR-19), ABCG2 (R-5), or ABCC1 gene (MRP1) and were maintained in EMEM with 2 mg/mL G418 added to maintain transporter expression. The HeLa derivative KB-3-1 and the P-gp overexpressing KB-8-5-11 subline were maintained in DMEM; KB-8-5-11 additionally received 100 ng/mL colchicine. H460 parental cells were obtained from the Division of Cancer Treatment and Diagnosis Tumor Repository, National Cancer Institute at Frederick, MD and were cultured in RPMI. The ABCG2 expressing subline H460 MX20 was generated by selecting H460 cells in 20 nM mitoxantrone. Media in all cases was supplemented with 10% FBS and 1% penicillin-streptomycin. We explored 27 common ADC payloads, in two orthogonal, paired cell line sets-a drug selected and transfected set for each transporter--to identify substrates of the ABC transporters P-gp and ABCG2. Compounds were sourced from Levena Biopharma (San Diego, CA), Selleck Chem (Houston, TX), ChemieTek (Indianapolis, IN), or Microsource Discovery Systems (Gaylordsville, CT). Screening was performed as previously described. Briefly, cells were plated at a density of 500 cells/well in 1536 well plates with compounds added using a 1536-head pin tool (Kalypsys, San Diego CA). Cells were incubated with cytotoxic drugs and processed with CellTiter Glo reagent (Promega, Madison, WI) to determine viability after 48 hours. P-gp substrates were identified by comparing compound activity between paired sets of low-expressing (sensitive) and over-expressing (resistant) cell lines.

Question: With `COc1cc2cc(c1Cl)N(C)C(=O)C[C@H](OC(=O)[C@H](C)N(C)C(=O)CCS)[C@]1(C)OC1[C@H](C)C1C[C@@](O)(NC(=O)O1)[C@H](OC)/C=C/C=C(\C)C2` (some centres not stated) as the molecule, how does the Potency read?
Answer: Its Potency is 106 nM (active).

Question: Which Potency does the source give for `COc1cc2cc(C(=O)N3C[C@@H](CCl)c4c3cc(O)c3ccccc43)[nH]c2c(OC)c1OC` here?
Answer: Its Potency is 1.3 nM (active).

Question: With `CC[C@H](C)[C@@H]([C@@H](CC(=O)N1CCC[C@H]1[C@H](OC)[C@@H](C)C(=O)N[C@H](C)[C@@H](O)c1ccccc1)OC)N(C)C(=O)[C@@H](NC(=O)[C@@H](NC)C(C)C)C(C)C` (H-[NMeV]V[Dil][Dolaproine]-X1) as the molecule, how does the Potency read?
Answer: Its Potency is 211 nM (active).

Question: Which Potency does the source give for `CC[C@H](C)[C@@H]([C@@H](CC(=O)N1CCC[C@H]1[C@H](OC)[C@@H](C)C(=O)N[C@@H](Cc1ccccc1)C(=O)O)OC)N(C)C(=O)[C@@H](NC(=O)[C@H](C(C)C)N(C)C)C(C)C` (NMe2Val-V[Dil][Dolaproine]F-OH) here?
Answer: Its Potency is 265 nM (active).

Question: With `CC[C@H](C)[C@@H]([C@@H](CC(=O)N1CCC[C@H]1[C@H](OC)[C@@H](C)C(=O)N[C@H](C)[C@@H](O)c1ccccc1)OC)N(C)C(=O)[C@@H](NC(=O)[C@H](C(C)C)N(C)C)C(C)C` as the molecule, how does the Potency read?
Answer: The Potency was 52.9 nM (active).

Question: With `COc1cc2cc(c1Cl)N(C)C(=O)C[C@H](OC(=O)[C@H](C)N(C)C(=O)CCC(C)(C)S)[C@]1(C)OC1[C@H](C)C1C[C@@](O)(NC(=O)O1)[C@H](OC)/C=C/C=C(\C)C2` (some centres not stated) as the molecule, how does the Potency read?
Answer: The Potency was 26.5 nM (active).

Question: Which Potency does the source give for `CC[C@@]1(O)C(=O)OCc2c1cc1n(c2=O)Cc2cc3ccccc3nc2-1` here?
Answer: The Potency was 334 nM (active).

Question: For `CC[C@H](C)[C@H](NC(=O)[C@H]1CCCCN1C)C(=O)N(C)[C@H](C[C@@H](OC(C)=O)c1nc(C(=O)N[C@@H](Cc2ccccc2)C[C@H](C)C(=O)O)cs1)C(C)C`, which Potency is on record?
Answer: The Potency was 10.6 nM (active).

Question: For `COc1cccc2c1C(=O)c1c(O)c3c(c(O)c1C2=O)C[C@@](O)(C(=O)CO)CC3OC1CC(N2CCOC(OC)C2)C(O)C(C)O1` (some centres not stated), which Potency is on record?
Answer: Its Potency is 13.3 nM (active).

Question: Which Potency does the source give for `COc1cc2cc(c1Cl)N(C)C(=O)C[C@H](OC(=O)C(C)C)[C@]1(C)O[C@H]1[C@H](C)[C@@H]1C[C@@](O)(NC(=O)O1)[C@H](OC)C=CC=C(C)C2` here?
Answer: Its Potency is 4.7 nM (active).

Question: For `CC[C@H](C)[C@H](NC(=O)[C@H]1CCCCN1C)C(=O)N(C)[C@H](C[C@@H](OC(C)=O)c1nc(C(=O)O)cs1)C(C)C`, which Potency is on record?
Answer: The Potency was 4200 nM (active).

Question: For `CC[C@H](C)[C@@H]1NC(=O)CNC(=O)[C@H]2Cc3c([nH]c4cc(O)ccc34)S(=O)C[C@H](NC(=O)CNC1=O)C(=O)N[C@@H](CC(N)=O)C(=O)N1C[C@H](O)C[C@H]1C(=O)N[C@@H]([C@@H](C)[C@@H](O)CO)C(=O)N2` (some centres not stated), which Potency is on record?
Answer: Its Potency is 4720 nM (active).
